Sampled rows, rich in hits. Any-hit rate of the full collection: about 4.7%.
tim10-1 inh = growth inhibitors of tim10-1 mutant yeast, primary screen, luminescence, uHTS. 330,000 compounds, 2.2% hits. S. cerevisiae tim10-1 ts strain growth, BacTiter-Glo, 24 h. inhibition, % at 20 µM;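 active = inhibition of at least 40%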;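 also: mutant grown at 25 °C; 0% = DMSO wells with yeast and 100% = wells holding no yeast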
TIM10 inh = growth inhibitors of isogenic TIM10 control yeast, primary screen, counter-screen for tim10-1 yeast inhibitor project, luminescence, uHTS | S. cerevisiae TIM10 strain growth, BacTiter-Glo luminescence, 24 h | inhibition, % at 10 µM | 330,000 compounds, 1.4% hits | AID 463195, 2010;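 active = inhibition of 40% or more at the single tested concentration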;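 also: wild-type TIM10 isogenic control strain grown at permissive 25 °C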
tim23-1 inh = growth inhibitors of tim23-1 mutant yeast, primary screen, luminescence, uHTS. 330,000 compounds, 1.3% hits. S. cerevisiae tim23-1 growth, BacTiter-Glo luminescence, 24 h. inhibition, % at 20 µM;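 active = growth inhibition of the mutant yeast at or above 50%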;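 also: temperature-sensitive mutant grown at 25 °C; plate controls were DMSO-treated mutant yeast for no effect and medium wells lacking yeast for full effect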
SKKanGAS inh = S. pyogenes SKKanGAS growth inhibitors in kanamycin, primary screen, streptokinase expression inhibitor project, SKKanGAS strain, BacTiter-Glo luminescence; inhibition, % at 7.5 µM; 300,000 compounds, 1.3% hits; 6 h;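 active = mean replicate score, as percent of positive control median, at least 50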;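 also: strain carries kanamycin resistance gene driven by streptokinase promoter and grows in 40 µg/ml kanamycin; loss of luminescence reflects streptokinase promoter inhibition or plain growth inhibition; 0% = median of DMSO wells and 100% = positive control at its reference dose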
EBI2 antag = EBI2 receptor antagonists, beta-arrestin recruitment, primary screen, cell-based, luminescence, 7a,25-OHC stimulation, uHTS | 7a,25-OHC stimulated | inhibition, % at 5 µM | 360,000 compounds, 0.81% hits | AID 651636, 2012; in the data active = inhibition above about 38%;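 also: enzyme fragment complementation signal reports receptor beta-arrestin coupling in cells; 0% = agonist plus DMSO wells and 100% = wells without agonist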
Target sequence (P32249 whole entry, looked up, the tested form may be a part): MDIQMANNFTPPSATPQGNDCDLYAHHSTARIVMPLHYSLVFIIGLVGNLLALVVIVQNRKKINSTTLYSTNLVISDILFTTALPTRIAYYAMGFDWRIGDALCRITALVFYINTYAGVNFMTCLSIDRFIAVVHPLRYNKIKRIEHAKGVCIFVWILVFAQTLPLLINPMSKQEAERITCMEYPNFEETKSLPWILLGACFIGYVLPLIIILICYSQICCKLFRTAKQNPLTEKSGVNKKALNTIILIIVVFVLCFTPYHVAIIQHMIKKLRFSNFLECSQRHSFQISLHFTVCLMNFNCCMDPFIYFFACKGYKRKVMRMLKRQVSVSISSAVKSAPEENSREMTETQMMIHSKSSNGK
PfHsp90 set2 = growth inhibition of PfHsp90-expressing yeast, primary screen, antimalarial PfHsp90 inhibitor project, S. cerevisiae, BacTiter-Glo luminescence, single point, set 2; 310,000 compounds, 0.32% hits; BacTiter-Glo ATP, 48 h; yeast lacking PDR1 and PDR3 efflux regulators; inhibition, % at 9.4 µM;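 active = every replicate shows inhibition above about 80%, whatever the replicate mean, limit read from the data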;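 also: 0% = DMSO neutral controls and 100% = 20 µM radicicol positive controls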
tim10-1 conf = growth inhibitors of tim10-1 mutant yeast, confirmation, single concentration, luminescence, S. cerevisiae; inhibition, % at 20 µM; S. cerevisiae tim10-1 ts strain growth, BacTiter-Glo, 24 h; 7,400 compounds, 56% hits; shares compounds with tim10-1 inh;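 active = inhibition of yeast growth at or above a set limit in either of two repeat tests at 20 µM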;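 also: tim10-1 mutant grown at permissive 25 °C to find synthetic lethal compounds; 0% = DMSO yeast wells and 100% = medium wells without yeast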
Active calls of the source: *; x = no result given.

SMILES	tim10-1 inh	TIM10 inh	tim23-1 inh	SKKanGAS inh	EBI2 antag	PfHsp90 set2	tim10-1 conf
CC(=O)c1ccc(NC(=O)C2CCN(S(=O)(=O)c3cccc4cccnc34)CC2)cc1	41.5*	18.4	36.7	0.1	-4.1	6.7	28.6
COc1cccc(CNC(=O)c2ccc(CS(=O)Cc3ccccc3Cl)o2)c1 (centres undefined)	x	x	x	x	3.2	x	x
Cc1cc(C)cc(NC(=O)c2ccc(Cn3nc(C)c(Cl)c3C)o2)c1	40.7*	36.3	34.6	15.2	8.1	-38.1	30.1*
CCOCc1cc(=O)[nH]c(SC)n1	-16.6	0.1	3.8	-6.0	0.2	19.0	x
COc1cc2c(cc1NC(=O)Nc1ccc(C)cc1)oc1ccccc12	43.0*	29.9	12.8	3.2	9.8	36.0	41.4*
C/C(=N\NC(=O)c1ccc(Br)cc1)C1C(=O)c2ccccc2C1=O	1.2	13.2	38.4	38.9	-1.1	16.3	x
Cc1cccc(Nc2nc(N)nc(-c3oc4ccccc4c3C)n2)c1	41.5*	15.4	40.6	35.4	2.0	23.5	10.1
O=C(NCc1ccccc1)c1cccc(NC(=O)C2CCCC2)c1	x	x	x	x	-8.0	26.2	x
CCc1cc(=O)oc2cc(OC3CCCCC3=O)ccc12 (centres undefined)	42.7*	5.1	35.1	-2.3	-2.3	-29.9	13.3
Cc1ccc(Cn2ccc(NC(=O)c3cc(-c4ccc5c(c4)OCO5)on3)n2)cc1	x	x	x	-7.3	-3.0	0.3	x
CCN1CCN(c2c(Cl)cccc2NC(=O)c2ccc3c(c2)OCCO3)CC1	27.8	9.9	16.3	-11.9	13.0	x	x
CCc1nc2ccc(C(=O)NCc3ccc(OC)cc3)cn2c1N(C)CCC(C)C	x	x	x	x	19.9	x	x
COc1ccc(C(=O)c2[nH]c(N)c(C(=O)NCCc3c[nH]c4ccccc34)c2-c2ccc(C(F)(F)F)cc2)cc1	x	x	x	x	2.3	x	x
COC(=O)[C@]1(Cc2ccccc2)N[C@H](c2ccc(-c3ccccc3)cc2)[C@@H]2C(=O)N(C)C(=O)[C@@H]21	44.6*	13.5	18.2	2.4	0.1	11.9	18.8
COc1ccc(/C=C2\CCC(C3CCCC3)C2=O)cc1 (centres undefined)	10.1	0.7	8.0	3.2	-0.8	19.9	x
CCOC(=O)C1=C(N)Oc2cc(O)ccc2C1c1cccc([N+](=O)[O-])c1 (centres undefined)	45.9*	37.7	43.8	-3.5	14.7	-10.2	29.8
N/C(Cc1ccc([N+](=O)[O-])cc1)=N\OC(=O)COc1ccccc1Cl	33.9	22.9	27.0	-0.9	0.2	-7.7	x
CCOC(=O)C1CCN(C(=O)Cc2ccc(C)cc2)CC1	12.8	2.5	4.0	1.4	1.9	-17.8	x
O=C(CCCN1C(=O)NC2(CCCC2)C1=O)NCc1ccccc1	5.2	-0.9	9.5	x	-6.1	18.6	x
Cc1ccc(C2C(C(=O)c3cccs3)=C(O)C(=O)N2c2nnc(C)s2)cc1 (centres undefined)	21.6	-6.7	-1.3	9.4	5.4	4.6	x
N#CC(C(=O)Nc1ccc(Cl)c(Cl)c1)=C1Nc2ccccc2N1	44.9*	7.2	-10.5	2.0	-1.6	-10.1	19.5
N#Cc1c(-n2cccc2/C=N/O)sc2c1CCCC2	41.3*	-17.1	41.4	0.0	-3.3	15.2	42.7*
C/C(=N\NC(=O)c1cc2c(s1)CCC(C)C2)c1ccncc1 (centres undefined)	53.8*	20.8	40.0	-7.9	8.9	7.5	32.2*
CC(=O)Oc1cccc(Nc2ncnc3ccccc23)c1	16.6	2.8	25.5	-3.3	-10.7	-4.3	x
Cc1ccc2cccc(OCCCOc3ccccc3F)c2n1	42.7*	22.1	46.3	19.2	15.8	-10.1	30.2
SMILES	tim10-1 inh	TIM10 inh	tim23-1 inh	SKKanGAS inh	EBI2 antag	PfHsp90 set2	tim10-1 conf
COC(=O)c1ccc(NC(=O)CNc2ccccc2)cc1	13.9	-10.5	19.7	11.9	-7.8	-15.7	x
CCN(CCO)CC1CCCC2CCCCC21 (centres undefined)	x	x	x	x	2.7	x	x
O=[N+]([O-])c1cc(/C=N/O)ccc1Oc1ccccc1Cl	54.5*	26.8	33.2	1.2	0.4	105.7*	42.3*
CCCn1c(NC(=O)c2ccc(Cl)c(S(=O)(=O)N3CCCC3)c2)nc2ccccc21	44.3*	31.6	25.0	92.1*	-17.7	47.1	30.6*
CCCc1c(-c2ccc(Cl)cc2)ncn1CCc1ccccc1OC	x	x	x	x	16.0	x	x
COc1ccc(C(CNC(=O)c2oc3cc(Br)ccc3c2C)N2CCCCC2)cc1 (centres undefined)	42.0*	35.4	30.1	-9.9	5.6	-6.2	-17.1
CC(NC(=S)Nc1ccc(S(=O)(=O)N2CCOCC2)cc1)C1CC2CCC1C2 (centres undefined)	48.8*	23.6	42.1	4.5	6.5	6.7	42.8*
O=C1CN(Cc2ccccc2)C(=NCc2ccco2)S1	45.2*	4.3	33.9	-5.5	0.1	5.9	19.6
COc1cccc(N/C(SCc2ccccc2F)=C(/C#N)C(=O)NCc2cccs2)c1	4.0	-3.1	4.5	8.6	36.7	11.4	x
CCOC(=O)[C@]12CCC=C1N(Cc1cccc3ccccc13)C(=O)[C@H](CC(=O)N1CCCC1)C2	x	x	x	x	1.2	x	x
O=C(NCC(c1ccco1)N1CCc2ccccc2C1)c1cccc(Br)c1 (centres undefined)	38.7	8.5	47.0	1.0	11.1	-6.8	x
CCOC(=O)C1=C(COC(=O)c2ccc(OC)c(OC)c2OC)NC(=O)NC1C (centres undefined)	15.3	0.9	0.9	-7.9	-19.1	11.6	x
O=C(O)c1ccc2c(c1)C(=O)N(CCc1c[nH]c3ccccc13)C2=O	97.9*	10.7	8.5	6.1	6.7	9.3	-11.1
CCOC(=O)/C(C#N)=C1\SS/C(=C(/C#N)C(=O)OCC)S1	41.0*	12.6	21.2	-7.5	x	x	35.7*
O=C(NCc1nc2ccccc2[nH]1)c1cc2ccccc2oc1=O	41.3*	23.6	6.1	-5.0	-7.4	21.2	21.0
CCCNCc1cc(OC)c(OCCC)cc1Cl	9.4	9.0	11.5	-4.3	-2.9	-11.2	x

Bioassay records from PubChem BioAssay.
